Measured values as given in PubChem BioAssay (NCATS).
Results filed as inconclusive are left out. Entries that show only a call come without a potency. Active and inactive are the calls of the source. Calls come from the whole dose curve; as a rule, active = well fitted inhibition curve with a large enough effect; inconclusive = small, poorly fitted or top-dose-only effect; inactive = no such curve, though single readings can be large or run the other way.

assay: Tertiary RLuc qRT-PCR qHTS assay for Zika virus inhibitors (AID 1347169); conditions: infected Vero cells, reporter luminescence, 48-72 h; series mostly up to 1.74 µM; note: nearly all actives have a fitted effect of over 55% in size; note: potency is the fitted concentration of half-maximal effect
In short: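 Orthogonal cell-based infection assay using recombinant ZIKV-RLuc (Cambodian) in Vero cells; compound added prior to virus at MOI 1-2. Incubation lasts 48-72 hrs at 37 degrees C before live-cell Renilla substrate is added and luminescence measured.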

Q: Which Potency does the source give for CC(C)CN1CC(COc2ccc3ccccc3c2)Oc2ccnc(-c3ccc(OCC(=O)O)cc3)c2C1=O (configuration not stated) here?
A: The Potency was “inactive”.

Q: For Cc1ccc(-c2nnc(Nc3ccc(O)cc3)c3ccccc23)cc1S(=O)(=O)NC(C)(C)CO, which Potency is on record?
A: The Potency was “inactive”.

Q: With O=S(=O)(Nc1ccc(O)c(Sc2nc3ccccc3s2)c1)c1cc(Cl)ccc1Cl as the compound, how does the Potency read?
A: The Potency was “inactive”.

Q: For O=C(COc1ccccc1C(=O)OCC(=O)Nc1cccc2ccccc12)Nc1ccc(Br)cc1, which Potency is on record?
A: Its Potency is “inactive”.

Q: For CC(Oc1ccccc1)C(=O)Nc1ccc(C(=O)OCc2cc(=O)n3nc(C4CC4)sc3n2)cc1 (configuration not stated), which Potency is on record?
A: The Potency was “inactive”.

Q: Which Potency does the source give for CC(C)C[C@@H](NC(=O)[C@H](Cc1ccccc1)NC(=O)c1cnccn1)B(O)O here?
A: Its Potency is 26.9 nM (active).

Q: Which Potency does the source give for O=C(OCc1cc(=O)n2nc(C3CC3)sc2n1)c1cccc(NC(=O)c2ccccc2Cl)c1 here?
A: The Potency was “inactive”.

Q: With Clc1ccc(-c2nn3c(COc4cccc(OCc5nnc6sc(-c7ccc(Cl)cc7)nn56)c4)nnc3s2)cc1 as the compound, how does the Potency read?
A: The Potency was “inactive”.

Q: For Cc1cccc(C(=O)Nc2ccc(C(=O)OCc3cc(=O)n4c5c(sc4n3)CCCC5)cc2)c1, which Potency is on record?
A: The Potency was “inactive”.

assay: Primary qHTS for small molecule stabilizers of the endoplasmic reticulum resident proteome: Secreted ER Calcium Modulated Protein (SERCaMP) assay (AID 1508630); conditions: SH-SY5Y GLuc-SERCaMP (Gaussia luciferase released on ER calcium loss) secretion, thapsigargin, luminescence; series mostly up to 38.4 µM
In short: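 GLuc-SERCaMP-expressing SH-SY5Y cells, pretreated 16 h with compound, are challenged with thapsigargin to empty ER calcium stores; after 4 h, coelenterazine is added directly to the medium and luminescence is imaged.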

Q: Which Potency does the source give for CCN(CC)c1ccc(/C=N/NC(=O)c2ccc(O)cc2)cc1 here?
A: Its Potency is “inactive”.

Q: With Cc1c2ccccc2c(CSC(=N)N)c2ccccc12 as the compound, how does the Potency read?
A: The Potency was “inactive”.

Q: For CC[C@@H](C(=O)[C@H](C)[C@@H](O)[C@H](C)CCc1ccc(C)c(O)c1C(=O)O)C1O[C@@](CC)(C2CC[C@](O)(CC)[C@H](C)O2)C[C@@H]1C (some centres not stated), which Potency is on record?
A: Its Potency is “inactive”.
